Screening data (PubChem BioAssay)
A selection: hits, their analogues and other compounds. The true share with any hit is near 19%.
Giardia killer: Small Molecules that selectively kill Giardia lamblia: qHTS; Giardia lamblia trophozoite viability; activity change, % at 7.66 µM, hits read low; 340,000 compounds, 0.15% hits; AID 540267, 2011; in the data active = activity change below about -80%; inconclusive = between about -30% and that limit;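 note: parasites exposed to compound for two days anaerobically before the ATP read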
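Giardia trophozoites, 100 cells per well, were exposed to compounds for 48 hrs at 37 deg C under anaerobic conditions; viability was then read as ATP content by bioluminescence after 15-30 min at room temperature.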
ELG1 DNA repair: qHTS screen for small molecules that inhibit ELG1-dependent DNA repair in human embryonic kidney (HEK293T) cells expressing luciferase-tagged ELG1; HEK293T ELG1-luciferase reporter, luminescence, 16 h; DNA damage induced by 5-fluorouridine; Potency, µM (highest dose often 46.1 µM), for the others: at the top dose activity change, negative = inhibition, hits mostly inhibitors; 330,000 compounds, 2.3% hits; AID 504467, 2011; note: potency is the fitted concentration of half-maximal effect; nearly all actives have a fitted effect of over 55% in size
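Cells (2,000 per well) received 5-fluorouridine plus test compound or DMSO and were incubated 16 hr at 37 °C, 5% CO2. Luciferase activity was read by luminescence 30 min after ONE-Glo addition; signal suppression marked inhibition of damage-induced ELG1 function.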
DT40 TDP1 CPT: qHTS for Inhibitors of human tyrosyl-DNA phosphodiesterase 1 (TDP1): qHTS in cells in presence of CPT; Potency, µM (titrated, usually from 46.2 µM), without a hit: top-dose activity change, negative = growth inhibition, most hits filed as inhibitors; chicken DT40 Tdp1-/-;hTDP1 cells + 20 nM CPT, ATP luminescence, 48 h; 420,000 compounds, 12% hits; AID 686979, 2013; note: potency is the fitted concentration of half-maximal effect; nearly all actives have a fitted effect of over 55% in size
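Chicken DT40 Tdp1-/- cells stably complemented with human TDP1 were seeded at 400 cells/well in medium containing 20 nM camptothecin, exposed to pin-transferred compounds, and grown at 37 °C for at least 48 hr. Viability was read as ATP luminescence.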
IL1B secr inh: qHTS for Inhibitors of Inflammasome Signaling: IL-1-beta AlphaLISA Primary Screen; THP-1 LPS/ATP IL-1B secretion, AlphaLISA, 16 h; hits give low values; activity change, % at 57.5 µM; 360,000 compounds, 4.7% hits; AID 743279, 2014; in the data active = activity change below about -50%; inconclusive = mostly about -30% to -49%
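THP-1 cells pretreated 1 hr with compounds (up to 57.5 uM final), then stimulated with LPS (250 ng/mL final) plus ATP (1.25 mM final); secreted IL-1B measured by AlphaLISA after 16 hr, decreased signal indicating inhibition.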
TDP1 cell noCPT: qHTS for Inhibitors of human tyrosyl-DNA phosphodiesterase 1 (TDP1): qHTS in cells in absence of CPT | DT40 Tdp1-/- hTDP1 cells, no CPT, ATP luminescence, 48 h | 420,000 compounds, 15% hits | Potency, µM (titrated, usually from 46.2 µM), inactives show at the highest dose activity change, negative = growth inhibition, actives largely listed as inhibitors; note: potency is the fitted concentration of half-maximal effect; nearly all actives have a fitted effect of over 55% in size
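Chicken DT40 Tdp1-/- cells complemented with human TDP1, screened without camptothecin (DMSO vehicle only), 400 cells/well. Compounds pin-transferred, cells incubated at 37 °C for at least 48 hr. Growth read as ATP-dependent luminescence (CellTiter-Glo, 30 min at RT).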
TDP1 block: qHTS Assay for Inhibitors of Tyrosyl-DNA Phosphodiesterase (TDP1). Potency, µM (series often up to 130 µM), for inactives: at the highest dose activity change, negative = inhibition, most hits filed as inhibitors. recombinant TDP1, AlphaScreen DNA substrate cleavage. 350,000 compounds, 0.28% hits. AID 485290, 2010. Tyrosyl-DNA phosphodiesterase 1 (Homo sapiens), Q9NUW8; note: potency is the fitted concentration of half-maximal effect; nearly all actives have a fitted effect of over 40% in size
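Recombinant human Tdp1 (E. coli-expressed, 1 nM final) preincubated with compounds 15 min at room temperature, then 5'-biotin/3'-phosphotyrosine-FITC DNA substrate (15 nM final) added for 5 min. AlphaScreen beads (10 ug/ml final) added 10 min; cleavage lowers signal.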
Starred values were filed as active, the others as inactive; ? = inconclusive; nt = no result shown; [ ] = dose if it differs, or a comment. Unless noted, calls come from the whole dose curve; as a rule, active = well fitted curve in the direction sought with a large enough effect; inconclusive = small, poorly fitted or top-dose-only effect, or another doubt; inactive = no such curve, though single readings can be large; an effect the other way counts as inactive or inconclusive. % is set by controls: 0 for no effect and ±100 for the full control effect.

SMILES	Giardia killer	ELG1 DNA repair	DT40 TDP1 CPT	IL1B secr inh	TDP1 cell noCPT	TDP1 block
CC(C)CC(C(=O)NC1CCCC1)N(Cc1cccs1)C(=O)c1snc(C(N)=O)c1N (stereo unspecified)	10	18µM*	?	-13	?	0%[56.1 µM]
CCc1c(C2(O)CCCCC2)[nH]c2cc(C(F)(F)F)ccc12	1	-10%	?	0	13µM*	nt
O=C1c2ccccc2[C@@H]2C[C@@H](O)[C@H](Nc3cccc(C(F)(F)F)c3)CCN12	-9	-20%	23µM*	?	?	-2%[56.1 µM]
Cc1cccc(C)c1N1CCN(C(c2ccnc3ccccc23)c2nnnn2-c2ccc3c(c2)OCCO3)CC1 (stereo unspecified)	nt	nt	18µM*	?	15µM*	nt
COc1ccccc1CNC(=O)C(NS(=O)(=O)c1cccs1)C(C)C (stereo unspecified)	nt	nt	-22%	nt	?	9%
CCCN1CCC(=O)N([C@H](CSc2ccc(C)cc2)CC(C)C)CC1	6	?	21µM*	-19	16µM*	1%
Cc1ccc(NC(=O)CN(C)C(=O)c2ccccc2Cc2ccccc2)cc1	1	-6%	?	-58*	?	4%
O=C1N/C(=N/O)S/C1=C/c1cccc([N+](=O)[O-])c1	9	?	10%	-15	-5%	2%
CC1CCCC(N2C(=O)NC(NC(=O)c3ccco3)(C(F)(F)F)C2=O)C1C (stereo unspecified)	-13	-3%	?	3	-11%	3%
O=C(N/N=C/c1c[nH]c2ccccc12)c1ccccc1	-13	?	3%	-2	-1%	2%
O=C(Nc1ccc2c(c1)OCCO2)c1ccccn1	?	?	?	?	?	-3%
Cc1cccc(NC(=O)c2ccc3c(c2)CCN3S(=O)(=O)c2ccccc2)c1C	nt	nt	-28%	nt	-28%	-2%
Cc1ccc(OCC(=O)NN=C2C3CC4CC(C3)CC2C4)cc1	15	8%	17%	1	9%	0%
O=C(O)C(=Cc1ccccc1Cl)c1ccccc1	nt	nt	?	-7	-27%	nt
COc1ccc(C2=NN(S(C)(=O)=O)C(c3cn(-c4ccccc4)nc3-c3cccs3)C2)cc1 (stereo unspecified)	nt	nt	10%	nt	-2%	7%
COc1ccc(C(=O)N2CCC3(CCN(C(=O)Nc4ccccc4)CC3)CC2)cc1	nt	nt	9%	nt	?	nt
Cc1ccc(CNC(=O)C2CCC(=O)N(Cc3ccc(Cl)cc3)C2)cc1F (stereo unspecified)	-8	-20%	?	14	-29%	1%
O=C(CCl)NCCCCCCCCCNC(=O)CCl	-16	?	4.6µM*	-90*	6.5µM*	2%
Cc1ccccc1OCC(=O)Nc1ccc2nc(SCC(=O)N(C)c3ccccc3)sc2c1	nt	nt	18µM*	nt	10µM*	3%
CCOC(=O)C1(CCc2ccccc2)CCN(Cc2cc(OC)c(OC)cc2OC)CC1	-5	?	21µM*	-54*	21µM*	nt
Cn1cnc(S(=O)(=O)N2CCCC(C(=O)Nc3cccc(C#N)c3)C2)c1 (stereo unspecified)	nt	nt	17%	nt	-18%	-9%
CCCCCCCCN1C(=O)[C@H](CC(=O)NCCCOC)C[C@@]2(C(=O)OC)CCCCC=C12	nt	nt	?	-6	16µM*	nt
COc1ccc2c(c1)[nH]c1c(Cl)ncnc12	22	5%	?	-95*	?	-3%
CSc1ccc(C(=O)C2CCCN(Cc3ccc(N4CCNC4=O)cc3)C2)cc1 (stereo unspecified)	-10	6%	6%	-97*	?	nt
